# How the values were obtained:
# [1] = system: Vero E6 infected with SARS-CoV-2; test: inhibition of SARS-CoV-2 cytopathic effect; higher = more antiviral protection, active = above 15; conditions: 48 h
# [2] = system: Vero E6 infected with SARS-CoV-2; test: morphology score (similarity to uninfected cells); higher = more like uninfected cells; conditions: 24 h
Compound,inhibition of SARS-CoV-2 cytopathic effect ([1]; 1 nM),inhibition of SARS-CoV-2 cytopathic effect ([1]; 8.33 nM),inhibition of SARS-CoV-2 cytopathic effect ([1]; 100 nM),inhibition of SARS-CoV-2 cytopathic effect ([1]; 833.33 nM),inhibition of SARS-CoV-2 cytopathic effect ([1]; 10000 nM),morphology score [2]
O=C(O)[C@]1(Cc2cccc(Nc3nccs3)n2)CC[C@@H](Oc2cccc(Cl)c2F)CC1,0.11% (inactive),-0.24% (inactive),-0.82% (inactive),-6.57% (inactive),-5.28% (inactive),–
CC(=O)OCC(=O)[C@@]1(O)[C@@H](C)C[C@H]2[C@@H]3CCC4=CC(=O)C=C[C@]4(C)[C@@]3(F)[C@@H](O)C[C@@]21C [betamethasone-acetate],-1.36% (inactive),0.805% (inactive),0.555% (inactive),0.57% (inactive),-0.935% (inactive),–
Nc1nc(N)c2nc(-c3ccccc3)c(N)nc2n1 [triamterene],0.51% (inactive),2.72% (inactive),4.04% (inactive),0.17% (inactive),-2.92% (inactive),–
Cc1cc(Cn2cnc3c2C[C@@H](C(=O)O)N(C(=O)C(c2ccccc2)c2ccccc2)C3)ccc1N(C)C,-2.45% (inactive),-1.75% (inactive),-3.61% (inactive),-1.45% (inactive),0.19% (inactive),–
Cc1nc2c(OCc3ccccc3)cccn2c1CC#N,-1.06% (inactive),0.99% (inactive),2.87% (inactive),0.07% (inactive),1.07% (inactive),–
Cc1onc(-c2c(Cl)cccc2Cl)c1C(=O)N[C@@H]1C(=O)N2[C@@H]1SC(C)(C)[C@@H]2C(=O)O [dicloxacillin],0.8% (inactive),-0.85% (inactive),-0.59% (inactive),1% (inactive),1.51% (inactive),–
OC[C@H]1O[C@@H](n2cnc3c(N[C@H]4CCC[C@@H]4O)ncnc32)[C@H](O)[C@@H]1O,4.79% (inactive),4.09% (inactive),3.63% (inactive),-0.63% (inactive),0.91% (inactive),–
C[S+](C)CC[C@H](N)C(=O)O [cabagin],-1.01% (inactive),-0.84% (inactive),-0.11% (inactive),0.92% (inactive),0.96% (inactive),–
O=C1NC(=O)C(=Cc2ccc(-c3ccc(F)cc3)o2)S1 (stereo in doubt),-2.32% (inactive),0.24% (inactive),-0.68% (inactive),0.32% (inactive),1.47% (inactive),–
C[C@]12CC[C@H](O)CC1=CC[C@@H]1[C@@H]2CC[C@]2(C)C(=O)CC[C@@H]12 (10 µM),–,–,–,–,–,0.0986

# Source: the supplement of paper PMC13380429
